Source: PubChem BioAssay (NCI)
The panel holds about 83,000 compounds, 20% with a hit somewhere; the sample as a whole holds those more often.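 For each line, cells grew in 96-well plates with the test compound present at a single concentration for 48 hours.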 Active and inactive are the calls of the source. The calls were made as follows: active = growth percent below 10; inactive = the rest.

test system: HL-60(TB) leukemia; assay: NCI-60 one-dose screen, 48 h (100 = growth as untreated, 0 = no growth, -100 = all killed); conditions: 10 µM unless noted

SMILES | growth
CSc1oc(C)nc1[P+](c1ccccc1)(c1ccccc1)c1ccccc1 | 46.5% (inactive)
CC1=CC[C@@H]2C(C)(C)[C@@H](O)CC[C@@]2(C)[C@@H]1COc1ccc2ccc(=O)oc2c1 | 76.7% (inactive)
Cc1ccccc1/C=C1\CN(C(=O)OC(C)(C)C)C/C(=C\c2ccccc2C)C1=O | 40.6% (inactive)
